RecA splice inh – blocks M. tuberculosis RecA intein splicing. cell-free RecA intein splicing, fluorescence. inhibition, % (concentration not given with the values). 290,000 compounds, 0.75% hits; in the data active = inhibition above about 30%;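 also: 0% = vehicle wells and 100% = reference inhibitor control wells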
CCHF vOTU inh – CCHFV vOTU protease inhibition; Pep-AMC fluorescence; 370,000 compounds, 0.55% hits; inhibition, % at 11.5 µM; AID 651958; also: 0% = vehicle wells with enzyme and 100% = no enzyme wells
GDH-TPI counter-1 – counter-screen for M. tuberculosis FBA inhibitors: GDH-TPI coupled enzymes; 360,000 compounds, 1.2% hits; GDH-TPI coupled enzyme counterscreen, NADH absorbance; inhibition, % at 4.8 µM;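 also: 0% = DMSO wells and 100% = wells lacking the enzyme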
FBA Mtb inh – inhibitors of M. tuberculosis fructose-bisphosphate aldolase; P9WQA3; purified M. tuberculosis FBA, fluorescence read-out; inhibition, % at 1 µM; 360,000 compounds, 2.3% hits; in the data active = inhibition above about 27%;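 also: 0% = vehicle and 100% = reference inhibitor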
Target sequence (P9WQA3 whole entry, looked up): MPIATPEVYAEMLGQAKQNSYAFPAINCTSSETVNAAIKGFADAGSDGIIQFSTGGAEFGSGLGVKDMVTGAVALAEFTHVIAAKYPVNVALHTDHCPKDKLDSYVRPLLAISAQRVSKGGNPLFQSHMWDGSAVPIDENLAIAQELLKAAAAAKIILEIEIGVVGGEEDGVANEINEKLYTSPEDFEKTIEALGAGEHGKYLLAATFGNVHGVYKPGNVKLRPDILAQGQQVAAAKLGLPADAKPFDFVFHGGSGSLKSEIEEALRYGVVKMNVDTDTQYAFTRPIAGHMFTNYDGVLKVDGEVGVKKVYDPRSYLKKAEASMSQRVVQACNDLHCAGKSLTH
Mtb FBA confirm – confirmation of M. tuberculosis fructose-bisphosphate aldolase inhibitors. shares compounds with FBA Mtb inh. purified M. tuberculosis FBA, fluorescence read-out. inhibition, % at 1 µM. 5,600 compounds, 78% hits; in the data active = inhibition above about 27%;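 also: 0% = vehicle wells and 100% = reference inhibitor wells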
GDH-TPI counter-2 – counter-screen for M. tuberculosis FBA inhibitors: GDH-TPI coupled enzyme inhibition | AID 652141 | GDH-TPI coupled enzyme counterscreen, fluorescence | inhibition, % at 1 µM | 5,600 compounds, 81% hits | shares compounds with FBA Mtb inh; in the data active = inhibition above about 10%
GDH-TPI dose – inhibits GDH-TPI coupling enzymes in dose response | shares compounds with FBA Mtb inh | GDH-TPI coupled enzyme assay, fluorescence, artifact counterscreen | IC50, µM | 170 compounds, 79% hits | AID 652145; call rule not given here
The depositor's hits bear a star; . = not tested or not shown; + = active, no number. Sampled rows, rich in hits. Any-hit rate of the full collection: about 4.2%. Rule as the data show it, unless noted: active = inhibition above about 30%; inactive = the rest.

SMILES | RecA splice inh | CCHF vOTU inh | GDH-TPI counter-1 | FBA Mtb inh | Mtb FBA confirm | GDH-TPI counter-2 | others
Cc1c(C)c2ccc(OC(C)C(=O)N3CC[C@@]4(O)CCCC[C@H]4C3)cc2oc1=O (stereo not given in full) | . | -42 | 16 | 96* | + | +
O=c1[nH]c(=O)n(Cc2ccccc2)c2nc(-c3ccco3)cc(C(F)(F)F)c12 | -2 | -9 | 2 | 27* | 72* | 64*
CN(Cc1ccccc1NS(=O)(=O)c1ccc2ccccc2c1)C1CCCCC1 | 3 | 4 | -1 | 0 | . | .
COCCCn1c(C(=O)N2CC(C)OC(C)C2)cc2c(=O)n3cccc(C)c3nc21 (stereo not given) | 2 | . | 27 | 74* | + | +
CC1CCC2(CC1)NC(=O)N(CC(=O)NCc1ccc(F)cc1)C2=O (stereo not given) | . | 1 | 8 | 2 | . | .
CCC(C)n1c(-c2cccs2)nc2nc3ccccc3nc21 (stereo not given) | -16 | -41 | 13 | 53* | 102* | 76*
NC(=O)c1nsc(C(=O)N(c2ccccc2F)C(C(=O)NCc2ccccc2)c2ccc(O)cc2)c1N (stereo not given) | -3 | -58 | 19 | 45* | 8 | -7
CC(C)N(C(=O)COC(=O)c1cc(Cl)cc(Cl)c1N)C(C)C | 4 | 1 | 1 | 80* | 6 | 3
O=C1NC(c2cccc3ccccc23)Nc2ccccc21 (stereo not given) | . | -12 | 16 | 29* | 37* | 32*
Clc1ccsc1-c1ccnc(-n2cccc2)n1 | 6 | 13 | 3 | 7 | . | .
CCc1nc(Nc2ccncc2)c2oc3ccccc3c2n1 | 0 | 1 | 40* | 57* | 49* | 41*
CCCOc1ccc2c(CC)cc(=O)oc2c1C | -1 | -8 | 18 | 35* | 92* | 80*
COc1cc(C(=O)N2CCN(C(=O)C3CCCO3)CC2)cc(OC)c1OC (stereo not given) | . | 15 | 0 | 1 | . | .
CCOC(=O)c1[nH]c2ccc(OC)cc2c1NC(=O)CN1CCSCC1 | . | -23 | 7 | 44* | 68* | 52*
COc1ccc(N(S(=O)(=O)c2ccccc2)S(=O)(=O)c2ccccc2)c(N)c1 | -3 | 5 | 7 | 4 | . | .
CCOc1cc(C(=O)Nc2cccc(OCC(=O)N3CCOCC3)c2)cc(OCC)c1OCC | . | 16 | 8 | -6 | . | .
CCCCOC(=O)Cn1c(=O)n(CC(=O)OCCCC)c2ccccc21 | -1 | 15 | -10 | 2 | . | .
CCc1ccccc1NC(=O)CNC(=O)c1cc(C2CC2)nc2c1cnn2C(C)C | . | -13 | 5 | 37* | + | +
Cc1cccn2c(=O)c3cc(C(=O)N4c5ccccc5CC4C)n(C)c3nc12 (stereo not given) | -5 | -12 | 8 | 0 | . | .
Cc1ccc2c(c1)-c1c(cnn1CC(=O)NCCc1cccc(F)c1)CO2 | . | -1 | . | . | . | .
Cc1ccc2nsnc2c1NC(=O)c1ccc([N+](=O)[O-])cc1 | 0 | 11 | 9 | 0 | . | .
Cn1c(N)c(C#N)c(-c2ccccc2)c(C#N)c1=O | . | 4 | 30 | 0 | . | .
N#Cc1c(C#N)c(SSc2c(C#N)c(C#N)c(N)n2-c2ccccc2)n(-c2ccccc2)c1N | . | 24 | -4 | 13 | . | .
COc1ccc(-c2ccc(-c3noc(C)n3)c(OC)n2)cc1 | 2 | -25 | 13 | 74* | 93* | 88*
CCc1noc(C)c1C(=O)N1CCCC(N2CCN(c3cccc(Cl)c3)CC2)C1 (stereo not given) | -2 | -5 | -2 | 1 | . | .
SMILES | RecA splice inh | CCHF vOTU inh | GDH-TPI counter-1 | FBA Mtb inh | Mtb FBA confirm | GDH-TPI counter-2 | others
CCc1ccc(OCC(=O)Nc2ccc(-c3cc4ccccc4oc3=O)c(OC)c2)cc1 | 0 | 1 | 12 | 37* | 64* | 46*
CCOC(=O)/C(C#N)=C1/SC(CC)C(=O)N1c1ccc(C)cc1 (stereo not given) | 8 | 9 | 8 | 2 | . | .
CCN(c1ccc(NC(=O)CSCc2c(C)noc2C)cc1)C(C)C | . | -4 | 13 | -2 | . | .
Cc1cc(NC(C)c2ccccc2)n2ncc(-c3ccccc3)c2n1 (stereo not given) | 17 | 4 | -8 | 33* | 41* | 30*
COc1ccc(-c2c(C)oc3c(CN4CCOCC4)c(O)ccc3c2=O)cc1 | -1 | -93 | 10 | 104* | 60* | 51*
COc1ccc(-c2coc3cc(O)ccc3c2=O)cc1 | -2 | -27 | 22 | 35* | 121* | 94*
Cc1cc(=O)oc2cc(NC(=O)CCOc3ccccc3)ccc12 | . | -7 | 16 | 20 | . | .
CC1(C)Oc2cc3oc(C(=O)O)cc(=O)c3cc2-c2ccccc21 | . | -90 | 19 | 95* | 19 | 6
O=C(Nc1ccc2oc(-c3cccnc3)nc2c1)c1ccco1 | -1 | -13 | 4 | 29* | -2 | -6
Cc1ccc2c(c1C)OC(=O)CC2c1ccccc1 (stereo not given) | -4 | 8 | 0 | 0 | . | .
Cc1cc(C)n(-c2nc(NCC(C)O)c3c4c(sc3n2)COC(C)(C)C4)n1 (stereo not given) | -2 | -63 | 5 | 56* | 75* | 64*
COc1ccc(-c2nc(C#N)c(NCc3ccccc3Cl)o2)cc1OC | 1 | -9 | 23 | 57* | 114* | 81*
N#Cc1cc2c(=O)n3ccccc3nc2n(-c2ccc(Cl)cc2)c1=O | -125 | -80 | 2 | 49* | 10 | -5
CCc1ccc(S(=O)(=O)NCc2csc(C)n2)cc1 | -2 | -8 | 7 | 34* | 1 | -8
COc1ccccc1N1C(=O)c2ccccc2NC1C(OC)OC (stereo not given) | -7 | -24 | 4 | 12 | . | .
O=C(c1ccc2c3c(cccc13)CC2)C1CCCN(CC2CC2)C1 (stereo not given) | -16 | -78 | 8 | 33* | 6 | -2
c1ccc(-c2ccc(-c3ccccc3)[nH]2)cc1 | . | -26 | 18 | 64* | 178* | 163*
CC1(C)CC(=O)C=C(c2ccc3ccccc3c2)C1 | . | -15 | 16 | 40* | 0 | -5
COc1cc(NC(=O)c2cc(Cl)ccc2Cl)ccc1-c1cc2ccccc2oc1=O | -2 | -10 | 21 | 8 | . | .
COc1ccc(N2CCN(CCC(N)=O)CC2)cc1 | -8 | -1 | 7 | 31* | 78* | 53*
CCOC(=O)c1[nH]c2ccc(OCC)cc2c1NC(=O)CN1CCC2(CC1)OCCO2 | 0 | -20 | 16 | 69* | + | +
CCN(CC(=O)Nc1ccc2c(c1)OCCO2)C(=O)c1ccc(Cl)cc1Cl | -1 | 4 | 11 | 9 | . | .
